Only some compounds are listed: those with a hit (about 3.5% of all), similar ones and a draw of the others.
GPR151 ag: activators of human GPR151; Q8TDV0; PathHunter beta-arrestin GPR151 cells, luminescence; activation, % at 11.2 µM; hit rate 1% among 650,000; AID 1508602; in the data active means activation above about 4.9%;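 further: 0% = median of compound wells and 100% = cells with positive control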
FBW7 activator: activators of human E3 ligase FBW7. Q969H0. AlphaScreen FBW7–phospho-cyclin E peptide binding, activator screen. normalized activity (activation), % at 26.1 µM. hit rate 0.13% among 650,000. AID 1259310; in the data active means normalized activity above about 1.9%;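 further: purified mutant Fbw7 with reduced substrate affinity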
MITF primary: blocks human microphthalmia-associated transcription factor | O75030 | AlphaScreen MITF homodimerization, bead proximity signal | inhibition, % at 2.6 µM | hit rate 0.91% among 650,000 | AID 1259374; in the data active means inhibition above about 50%;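 further: 0% = vehicle wells with protein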
TEAD-YAP inh: TEAD-YAP interaction inhibition; HEK-TIYL cells, TEAD-Gal4/YAP UAS-luciferase luminescence; inhibition, % at 9.12 µM; hit rate 1.4% among 640,000; in the data active means inhibition above about 32%;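 further: 0% = median of test compound wells and 100% = reference inhibitor wells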
GPR151 conf act: confirmation of human GPR151 activators. activation, % at 11.2 µM. shares compounds with GPR151 ag. GPR151 PathHunter beta-arrestin cells, luminescence, 90 min; % of EA-reagent control over plate median. 6,700 tested, under 10 active;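 active means mean percent activation across replicates above the confirmation screen cutoff of 4.91%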
GPR119 ag: GPR119 activation, counter-screen for GPR151 activators. shares compounds with GPR151 ag. GPR119 PathHunter beta-arrestin cells, luminescence, 90 min; 0 = compound-well median, 100 = enzyme-acceptor control. activation, % at 11.2 µM. hit rate 0.3% among 6,700;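 active means mean percent activation in the counterscreen above 29.09%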;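 further: counterscreen on off-target GPR119 to flag nonselective hits from the GPR151 activator screen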
Target sequence (Q8TDV5 whole entry, looked up): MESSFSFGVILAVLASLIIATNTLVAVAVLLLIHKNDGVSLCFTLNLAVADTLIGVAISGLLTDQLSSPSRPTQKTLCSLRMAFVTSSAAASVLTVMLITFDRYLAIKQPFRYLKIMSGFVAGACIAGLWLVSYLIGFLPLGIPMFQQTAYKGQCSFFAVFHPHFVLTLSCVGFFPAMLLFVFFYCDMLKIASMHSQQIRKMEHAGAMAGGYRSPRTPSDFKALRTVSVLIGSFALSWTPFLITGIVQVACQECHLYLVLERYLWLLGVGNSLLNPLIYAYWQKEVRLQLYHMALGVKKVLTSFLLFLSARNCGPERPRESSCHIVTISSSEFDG
Starred values were filed as active, the others as inactive; ! = a repeat was not active.

For CC(=O)N1CCSc2cc(S(=O)(=O)NC3CCCCC3)ccc21 the results were GPR151 ag 6.1*, FBW7 activator 0.2, MITF primary -16.0, TEAD-YAP inh 14.1, GPR151 conf act 0.9 and GPR119 ag 2.0.
CC(NCc1cc(Br)ccc1OCC(N)=O)C12CC3CC(CC(C3)C1)C2 (centres undefined) was read as GPR151 ag 7.6*, FBW7 activator -0.1, MITF primary 1.5, TEAD-YAP inh 23.6, GPR151 conf act -0.8 and GPR119 ag -17.8.
COC(=O)Cc1c(C)c2ccc(OCC(=O)OC(C)(C)C)c(C)c2oc1=O was read as GPR151 ag -1.1, FBW7 activator 0.2, MITF primary -14.2 and TEAD-YAP inh 9.6.
Screening CC(C)Oc1ccc(C2CC(=O)NC3=C2C(=O)CCC3)cc1 (centres undefined) returned GPR151 ag 0.7, FBW7 activator -0.1, MITF primary 7.5 and TEAD-YAP inh 7.6.
COc1ccc(CN2CCN(Cc3cnc(-c4ccccc4)s3)CC2CCO)cc1C (centres undefined) was read as GPR151 ag 6.7*, FBW7 activator -0.1, MITF primary -4.5, TEAD-YAP inh 13.2, GPR151 conf act -0.3 and GPR119 ag -3.8.
CCc1ccccc1N(CC(=O)NC1CC2CCC1C2)S(C)(=O)=O (centres undefined) was read as GPR151 ag 5.6*, FBW7 activator 0.1, MITF primary 8.0, TEAD-YAP inh 0.1, GPR151 conf act 0.2 and GPR119 ag -1.8.
For Cc1cc(C(=O)N2C=CC(C(F)(F)F)=NCC2)nn1C the results were GPR151 ag 5.0*, FBW7 activator -0.1, MITF primary 3.9, TEAD-YAP inh -3.1, GPR151 conf act -0.2 and GPR119 ag -3.0.
`COC(=O)C1=C(C)N(c2ccc(C(C)C)cc2)C(=O)/C1=C\c1cc(Br)ccc1OC` gave GPR151 ag 10.7*, FBW7 activator -0.1, MITF primary -0.2, TEAD-YAP inh -5.7, GPR151 conf act 0.2 and GPR119 ag 6.7.
For CC(C)c1ccc(NC(=O)C(c2ccc3c(c2)OCO3)N(Cc2ccccc2)c2ccccc2)cc1 (centres undefined) the results were GPR151 ag 5.7*, FBW7 activator -0.2, MITF primary 3.4, TEAD-YAP inh 2.7, GPR151 conf act 0.0 and GPR119 ag 8.7.
For CNC(=O)Cc1nc2ccccc2n1CC(=O)Nc1cccc(C)c1 the results were GPR151 ag 0.1, FBW7 activator 0.6, MITF primary 2.3 and TEAD-YAP inh -8.7.
For CCC(=O)NC(c1cccs1)c1ccc2ccccc2c1O (centres undefined) the results were GPR151 ag 0.9, FBW7 activator 1.0, MITF primary -0.9 and TEAD-YAP inh -7.1.
CN(C)c1ccc(-c2nc3ccccc3n2-c2cc(C(C)(C)C)c(O)c(C(C)(C)C)c2)cc1 was read as GPR151 ag 0.3, FBW7 activator 0.5, MITF primary 11.0 and TEAD-YAP inh -25.9.
Screening CCn1nnc2c(Nc3cccc(C)c3)ncnc21 returned GPR151 ag -2.8, FBW7 activator 0.0, MITF primary -0.7 and TEAD-YAP inh -61.4.
Screening CC1CCCC(C)N1c1nnc(NC(=O)Nc2ccc(F)cc2)s1 (centres undefined) returned GPR151 ag 5.3*, FBW7 activator 0.2, MITF primary 4.0, TEAD-YAP inh -22.9, GPR151 conf act -0.1 and GPR119 ag -11.7.
`O=C(CSc1nnc(-c2ccco2)n1-c1ccccc1)Nc1nccs1` gave GPR151 ag -1.0, FBW7 activator 0.1, MITF primary -20.4 and TEAD-YAP inh 1.4.
COC(=O)c1ccccc1NC(=O)CSc1nc2c(sc(=S)n2Cc2ccco2)c(=O)n1-c1ccc(F)cc1 was read as GPR151 ag -1.2, FBW7 activator -0.1, MITF primary -4.9 and TEAD-YAP inh -7.7.
For O=C(Nc1ccccn1)C1(c2cccs2)CCOCC1 the results were GPR151 ag 1.4, FBW7 activator 0.4, MITF primary 13.7 and TEAD-YAP inh 5.7.
`CC(=O)N1CCc2c(sc(NC(=O)C(C)(C)C)c2C(N)=O)C1` gave GPR151 ag 6.4*, FBW7 activator 0.2, MITF primary 2.1, TEAD-YAP inh 0.2, GPR151 conf act -0.2 and GPR119 ag -3.7.
`O=C(/C=C\Nc1cccc(Br)c1)c1ccccc1` gave GPR151 ag 1.5, FBW7 activator 0.1, MITF primary 15.2 and TEAD-YAP inh -54.2.
For O=C(Cc1cc(F)ccc1F)N1CCC2(CC1)OCc1ccccc1O2 the results were GPR151 ag -1.0, FBW7 activator -0.2, MITF primary 21.9 and TEAD-YAP inh 4.3.
For CCOC(=O)c1ccc(NC(=O)CSc2nnc3c4ccccc4n(C)c3n2)cc1 the results were GPR151 ag -1.0, FBW7 activator 0.4, MITF primary 11.6 and TEAD-YAP inh 4.0.
`O=S(=O)(Cc1ccc2c(c1)OCO2)c1ccc2ccccc2c1` gave GPR151 ag 5.8*, FBW7 activator 0.1, MITF primary 12.1, TEAD-YAP inh -7.1, GPR151 conf act -0.1 and GPR119 ag -12.2.
For Cc1nc2c(C(=O)O)c[nH]n2c(=O)c1Cc1ccc(Cl)cc1 the results were GPR151 ag 0.0, FBW7 activator 0.1, MITF primary -8.5 and TEAD-YAP inh 7.1.
Screening COc1ccc(/C=C(\C#N)C(=O)Nc2ccc3c(c2)C(=O)c2ccccc2C3=O)c(OC)c1 returned GPR151 ag -0.2, FBW7 activator 1.0, MITF primary 5.1 and TEAD-YAP inh 10.5.
For Cc1ccc([N+](=O)[O-])cc1NC(=O)CN1C(=O)c2cccc3cccc1c23 the results were GPR151 ag 0.8, FBW7 activator 0.3, MITF primary 5.4 and TEAD-YAP inh -5.2.
CCc1ccc(NC(=O)CCc2ccc(CC)o2)cc1 was read as GPR151 ag 8.5*, FBW7 activator -0.1, MITF primary 0.7, TEAD-YAP inh -13.7, GPR151 conf act -0.4 and GPR119 ag -3.8.
Screening Cc1cccc(NC(=O)/C=N\Nc2ccccc2Cl)c1N1CCC2(CC1)OCCO2 returned GPR151 ag -0.6, FBW7 activator -0.1, MITF primary -6.6 and TEAD-YAP inh -1.5.
`CN1C(C(=O)c2ccccc2)=C(N2CCCCC2)c2ccccc2S1(=O)=O` gave GPR151 ag 8.1*, FBW7 activator -0.2, MITF primary -0.7, TEAD-YAP inh 3.8, GPR151 conf act 0.4 and GPR119 ag 8.2.
O=C(CCCOc1ccc(Cl)cc1Cl)Nc1ncn[nH]1 was read as GPR151 ag -0.5, FBW7 activator -0.1, MITF primary -9.6 and TEAD-YAP inh -6.8.
For O=C1c2ccc(Br)cc2C(=O)N1c1ccc(Cl)cc1Cl the results were GPR151 ag 0.0, FBW7 activator -0.1, MITF primary 13.9 and TEAD-YAP inh 6.4.

Screening data from PubChem.
